Source: PubChem BioAssay (NCI)
About 83,000 compounds went through this panel and 20% of them were active in at least one assay; those are over-represented in the sample as a whole.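 Cells were grown in 96-well plates and exposed to the test compound at a single concentration for 48 hours; results are reported as percent growth, with values below 10 considered active.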 Activity calls are given as the source filed them.

The compounds below were run on OVCAR-4 ovarian (assay: NCI-60 one-dose screen, 48 h (100 = growth as untreated, 0 = no growth, -100 = all killed)). Conditions: 10 µM unless noted.

Structure (SMILES)	growth
COc1ccc(C(=O)/C(=N/Nc2ccccc2)c2ccc(OC)cc2)cc1	87.2% (inactive)
Cn1c(=O)c2[nH]c(CC(=O)O)nc2n(C)c1=O	118% (inactive)
C=CC1=NC(C)(C)CC(C)O1 (stereo not drawn)	98.6% (inactive)
O=C(Nc1ccccc1)c1ccco1	100% (inactive)
CCOC(=O)CNC	96.5% (inactive)
Cc1cc(Cl)cc(Cc2cc(Cl)cc(C)c2O)c1O	22.2% (inactive)
CC12CCC3c4ccc(O)cc4CCC3C1CCC2=O (stereo not drawn)	106% (inactive)
Cc1onc(-c2ccccc2Cl)c1C(=O)Cl	98% (inactive)
Nc1cc(N)ncn1	99% (inactive)
ClCC(Cl)C1CCC(Cl)C(Cl)C1 (stereo not drawn)	104% (inactive)
O=[N+]([O-])c1ccc(-c2nc(N(CCO)CCO)c3ccccc3n2)o1	-25.7% (active)
C=CCC(OC(C)=O)c1ccc(OC)c(OC)c1 (stereo not drawn)	118% (inactive)
C/C(Cc1ccccc1)=N\O	117% (inactive)
O=C(NCc1ccccc1)c1cccc([N+](=O)[O-])c1	111% (inactive)
OCc1cccnc1	115% (inactive)
Cc1onc(-c2c(F)cccc2Cl)c1-c1ncc(-c2ccc(Br)cc2)o1	48% (inactive)
CC(C)c1ncc([N+](=O)[O-])n1C	117% (inactive)
Oc1ccc(CCC2CCNc3ccccc32)cc1 (stereo not drawn)	63.2% (inactive)
c1ccc2[nH]c(Cc3nc4ccccc4[nH]3)nc2c1	96.5% (inactive)

Structure (SMILES)	growth
CCOC(=O)C(CCC#N)(CCC#N)C(=O)OCC	96% (inactive)
CCOC(=O)C(COS(C)(=O)=O)(COS(C)(=O)=O)C(=O)OCC	107% (inactive)
CC(C)C(C)(C)C(=O)C(C)(C)C(C)(C)C	117% (inactive)
CC(=O)O[C@H]1CC[C@]2(C)C3=C(C(=O)C[C@H]2C1(C)C)[C@]1(C)CC[C@H]([C@H](C)CCC(=O)O)[C@@]1(C)CC3=O	94.7% (inactive)
CC(=O)OCC1CCC(COC(C)=O)CC1 (stereo not drawn)	111% (inactive)
CC(=O)NNC(=S)N/C=C/c1c(C)ccc([N+](=O)[O-])c1[N+](=O)[O-]	106% (inactive)
CCOC(=O)c1c[nH][nH]c1=O	101% (inactive)
O=S(Cc1ccccc1)/C(=C/NC(=S)Nc1ccccc1)c1ccccc1 (stereo not drawn)	98.3% (inactive)
CCOc1ccc(NC(=S)N2CCC(CCCC3CCN(C(=S)Nc4ccc(OCC)cc4)CC3)CC2)cc1	85.1% (inactive)
COc1ccc(C)cc1NC(=O)SC(C)C	96.7% [100 µM] (inactive)
Nc1ncnc(Nc2ccc(C(F)(F)F)cc2)n1	107% (inactive)
Cc1c(Cl)cccc1N=C=S	87.4% (inactive)
O=C(OC1CCCC1)c1ccccc1Cl	107% (inactive)
BrCc1cccc(C[P+](c2ccccc2)(c2ccccc2)c2ccccc2)c1	36.8% (inactive)
Cc1c(-c2ccc(C3CCCCC3)cc2)nc2ccc(F)cc2c1C(=O)O	84.2% (inactive)
CC(=O)NC(CCc1ccc(Cl)c(Cl)c1)c1cccc(O)c(=O)c1 (stereo not drawn)	24.5% (inactive)
COc1cccc(C(=O)NNC(=O)c2cccc3ccccc23)c1	109% (inactive)
O=C(CCl)Nc1ccccc1SCc1cc(Cl)cc2c1OCOC2	47.7% (inactive)
CCN(CC)c1ccc2nc3ccc(N=Nc4ccc(N(C)C)cc4)cc3[n+](-c3ccccc3)c2c1	-100% (active)
